Among the data in PubChem BioAssay (NCATS) are Potency values, retold here.

Records with an inconclusive call do not appear. Calls of active or inactive are those of the source. Calls follow the shape of the dose curve; as a rule, active = well fitted curve in the direction sought with a large enough effect; inconclusive = small, poorly fitted or top-dose-only effect, or another doubt; inactive = no such curve, though single readings can be large; an effect the other way counts as inactive or inconclusive.

Assay [1] deals with Glutathione peroxidase 1 (Homo sapiens) (UniProt P07203). The assay is described as follows: Primary qHTS Assay for Inhibitors of Recombinant Selenoprotein Glutathione Peroxidase 1 (GPX1) (AID 1845191). Also: nearly all actives have a fitted effect of over 65% in size. The essentials:
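GR-coupled assay: compounds preincubated 30 min at room temperature with GPX1, then reaction started with CHP; final 10 nM GPX1, 1 mM GSH, 0.5 mM CHP, 0.5 mM NADPH, 100 nM GR, 0.01% BSA, pH 7.5 Tris buffer. NADPH fluorescence (340/450 nm) read at 0 and 15 min.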

Assay [2] concerns the target Phospholipid hydroperoxide glutathione peroxidase GPX4 (Homo sapiens) (UniProt P36969). Put plainly: Primary qHTS Assay for Inhibitors of Recombinant Selenoprotein Glutathione Peroxidase 4 (GPX4) (AID 1845192). Also: nearly all actives have a fitted effect of over 65% in size. The gist of the method:
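GR-coupled assay: recombinant GPX4 preincubated 30 min with compound at room temperature; final 200 nM GPX4, 1 mM GSH, 0.5 mM cumene hydroperoxide, 0.5 mM NADPH, 100 nM GR, 0.01% BSA, pH 7.5 Tris. NADPH fluorescence (340/450 nm) read at 0 and 15 min.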
In general terms: qHTS replaces the single test concentration by a dilution series.

The nature of assay [3]: Primary fluorescence-based thiol-reactive (MSTI) qHTS assay for identification of artifact compounds. (AID 1845221). Also: nearly all actives have a fitted effect of over 65% in size. Also: potency is read from the fitted curve at half-maximal effect. The essentials: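 One-hour, room-temperature, dark incubation of compound with 4 uM MSTI in PBS (pH 7.4, 2% DMSO) precedes a fluorescence read at 525 nm excitation, 598 nm emission; Hill-equation fitting yields concentration-response values.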
The target in assay [4] is Luciferin 4-monooxygenase (Photinus pyralis) (UniProt P08659). Put plainly: Primary firefly luciferase (FLuc) qHTS assay for identification of artifact compounds. (AID 1845220). Also: series mostly up to about 54 µM; nearly all actives have a fitted effect of over 60% in size. The gist of the method: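 Enzymatic FLuc inhibition assay: compounds pre-exposed to luciferin/ATP (10 uM each) for 15 min, then purified P. pyralis enzyme at 10 nM added. Read-out: luminescence at 5 min.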

Sequence of Glutathione peroxidase 1 (Homo sapiens) (P07203 whole entry, looked up): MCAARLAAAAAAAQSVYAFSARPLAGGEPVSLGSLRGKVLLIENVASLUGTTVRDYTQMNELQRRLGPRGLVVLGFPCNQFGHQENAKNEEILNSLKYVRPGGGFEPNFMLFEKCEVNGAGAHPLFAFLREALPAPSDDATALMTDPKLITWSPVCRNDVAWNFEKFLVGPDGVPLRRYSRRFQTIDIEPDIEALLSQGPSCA
Sequence of Phospholipid hydroperoxide glutathione peroxidase GPX4 (Homo sapiens) (P36969 whole entry, looked up): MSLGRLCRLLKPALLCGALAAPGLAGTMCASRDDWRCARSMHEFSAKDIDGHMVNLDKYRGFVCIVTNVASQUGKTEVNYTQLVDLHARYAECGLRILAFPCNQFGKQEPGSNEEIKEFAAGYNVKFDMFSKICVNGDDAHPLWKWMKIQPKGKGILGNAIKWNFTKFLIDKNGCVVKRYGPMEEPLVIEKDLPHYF

Take `O=C(Nc1ccccc1)Nc1ccc(-c2ccc(C(=O)C3CCCC3C(=O)O)cc2)cc1` (configuration not stated): the Potency entry in assay [1], in assay [2] and in assay [3] was “inactive” each time.

Turning to `CC(C)C1(O)NC(=O)C(CC2(O)c3ccccc3N3C(=O)C(C)(C)NC32)n2c1nc1ccccc1c2=O` (configuration not stated), the Potency result in assay [1], in assay [2] and in assay [3] was “inactive” in each case.

For the compound `O=C(N[C@H](Cc1ccccc1)C(=O)O)c1sc2cc(F)ccc2c1Cl`, the Potency result in assay [1], in assay [2] and in assay [3] was “inactive” each time.

For `COC(=O)C(Cc1ccccc1)NC(=O)c1ccccc1` (configuration not stated), the Potency result in assay [1], in assay [2] and in assay [3] was “inactive” each time.

Turning to `CC(NC(=O)c1ccccc1N)C(=O)O` (configuration not stated), the Potency entry in assay [1], in assay [2] and in assay [3] was “inactive” each time.

As for `C[C@@H]1[C@H](O)[C@@H]2OC(=O)C3=C2[C@H](CCC3)[C@@]12C[C@@H](c1ccoc1)OC2=O`, the Potency result in assay [1], in assay [2] and in assay [3] was “inactive” in each case.

As to `O=C(O)Cc1cn([C@@H]2O[C@H](CO)[C@@H](O)[C@H](O)[C@H]2O[C@@H]2O[C@H](CO)[C@@H](O)[C@H](O)[C@H]2O)c2ccccc12`, the Potency entry in assay [1] and in assay [4] was “inactive” each time.

`CC1=C2C(=O)C=C(CO[C@@H]3O[C@H](CO)[C@@H](O)[C@H](O)[C@H]3O)[C@@H]2[C@H]2OC(=O)[C@H](C)[C@@H]2[C@@H](O)C1`: the Potency entry in assay [1], in assay [2] and in assay [3] was “inactive” each time.

On to `COc1ccc(C(=O)NCc2cc(C(C)C)no2)cc1OC1CCN(C)CC1`, for which the Potency result in assay [1], in assay [2] and in assay [3] was “inactive” in each case.

For `C=Cc1ccc(O[C@@H]2O[C@H](CO[C@@H]3O[C@@H](C)[C@H](O)[C@@H](O)[C@H]3O)[C@@H](O)[C@H](O)[C@H]2O)cc1`, the Potency entry in assay [1] and in assay [2] was “inactive” each time. Also, the Potency in assay [3] was 11.6 µM (active).

Turning to `COCc1c(O)c(C(=O)O)c(C)c2c1OC(=O)c1c(C)cc(O)c(CO)c1O2`, the Potency entry in assay [1] and in assay [2] was “inactive” in each case. Also, the Potency in assay [3] is 5.21 µM (active).
